The values below come from PubChem BioAssay AID1345083 (National Center for Advancing Translational Sciences (NCATS), 2018).

Structures are written as SMILES. Hit rate of the full screen: of about 94,000 compounds, about 6,200 (6.6%) were called active. Where a call stands in place of a potency, no number is given. About 31% were inconclusive and are not listed. The call rests on the fitted dose curve; in most records, active means well fitted inhibition curve with a large enough effect; inconclusive means small, poorly fitted or top-dose-only effect; inactive means flat fitted curve, though single readings scatter. For the sample, actives were picked, then their nearest neighbours and some compounds at random.
Potency means the concentration at half of the fitted maximal effect.

A short description of the experiment: Cytotoxic Profiling in HEK 293 Cell Line of Diverse Libraries Using Quantitative High-Throughput Screening. Further: nearly all actives have a fitted effect of over 60% in size. The conditions noted are these: HEK 293 viability, ATP luminescence (CellTiter-Glo), 48-72 h; series mostly up to 115 µM. The essentials: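 HEK 293 seeded at 250 cells/well receive compound via pintool. After 48 or 72 hr at 37 degree Celsius, 5% CO2 and 95% humidity, CellTiter-Glo is dispensed and luminescence read following 10 min at room temperature.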
(In general: Cellular ATP, detected with luciferase, serves as a proxy for viable cell number.)
With `Cc1ccccc1C(=O)N1CCN(C(=O)c2nc3cccnc3n(C3CC3)c2=O)CC1`, the Potency entry was “inactive”. Next, `Cc1ccc(C2Cn3cnc(C(=O)N4CCC(C(=O)NCCC(C)C)CC4)c3CO2)cc1` (centres undefined): “inactive”. In the case of `COc1ccc(CNC(=O)N2CC3CN(C)CC(C2)O3)cc1`, the Potency entry is “inactive”.

For the compound `O=C(c1ccccc1F)N1CCC2(CC1)C(=O)Nc1ccccc12`, the Potency entry was “inactive”.

`COc1ccc(C2Cn3cnc(C(=O)N4CCC(C(=O)NCc5cccc(F)c5)CC4)c3CO2)cc1` (centres undefined): the Potency result was “inactive”. Under `COc1cccc(CC(=O)NCCc2noc(-c3cccnc3)n2)c1` stands “inactive”. Under `O=C(O)CCNC(=O)Cn1nc2c(cc1=O)CCCCC2` stands “inactive”. Under `O=C(c1ccccc1Cl)N1CCN(C(=O)c2nc3cccnc3n(Cc3ccccc3)c2=O)CC1` stands “inactive”; under `CCOCCOC1CCN(C(=O)NCc2ccc(C)cc2)CC1`, “inactive”.

On to `Cc1nn2c(c1-c1ccccc1-c1ccccc1)N(CC1CC1)CCC2`, for which the Potency is 2.82 µM (active).

As to `COCC(=O)NC1CCC12CCN(C(=O)CCCc1ccccc1)CC2` (centres undefined), the Potency entry is “inactive”. Under `CCC(c1ccccn1)N(C)C(=O)c1cc(COc2ccccc2)[nH]n1` (centres undefined) stands “inactive”; under `COc1ccc(-c2ccccc2CN)cc1`, “inactive”; under `COCCn1c(C)cc(C(=O)N2CCCC(c3[nH]ccc3C(N)=O)C2)c1C` (centres undefined), “inactive”. Under `O=C1NCCCCCCN(C(=O)Cc2cccnc2)[C@@H]2C[C@@H](c3nc(-c4cnccn4)no3)C[C@H]12` stands “inactive”; under `Cc1ccc(N2CC(Cc3ccccc3)N(C(=O)c3ccnn3C)CC2=O)cc1` (centres undefined), “inactive”; under `COc1ccc(-c2noc(CC3CCN(C(=O)CC4CCCCC4)CC3)n2)cc1`, 44.7 µM (active). `c1cncc(CN2CC(Oc3ccc4c(c3)OCO4)C2)c1`: the Potency result was “inactive”. Next, `Cc1ccc(-c2cccc(CN3CCCC3C(=O)NCC(F)(F)F)c2)cc1Cl` (centres undefined): 31.6 µM (active). Next, `COc1cccc(C(=O)N2C(C(=O)NC3CC3)COC23CCN(C(=O)c2ccc(F)cc2)CC3)c1` (centres undefined): “inactive”.

As for `COc1ccc(C(=O)N2CCCC(Cc3nc(C4CCOCC4)no3)C2)cc1` (centres undefined), the Potency result was “inactive”. Under `CC[C@H]1CN(C(=O)c2cccnc2)CC[C@H]1CC(=O)NCc1cccnc1` stands “inactive”; under `Cc1cc2occ(CC(=O)N3CC[C@](C)(O)[C@@H](O)C3)c2cc1Cl`, “inactive”. Next, `CCCNC(=O)N1CCOC[C@H](Oc2cccnc2)C1`: “inactive”. In the case of `COCCN1Cc2cc(OC)ccc2N(CC(O)COc2ccc(OC)cc2)CCC1=O` (centres undefined), the Potency result is “inactive”.

As for `O=c1c2nc(OCc3ccc(-n4cccn4)cc3)ccc2ncn1Cc1ccccc1`, the Potency is 28.2 µM (active). On to `O=C(Cc1cccc(Cl)c1)N1CCC2(CC1)CN[S+](=O)([O-])c1cccnc1O2`, for which the Potency result is “inactive”. Next, `O=C(Cn1nc2c(cc1=O)CCCC2)Nc1nc(-c2ccc3c(c2)OCO3)cs1`: “inactive”; `Cc1cc(Cl)ccc1-c1ccc(CN)cc1`: 31.6 µM (active). Next, `COc1ccc(CNC(=O)NCC(=O)N2CCCCCCNC(=O)CC2c2ccccc2)cc1` (centres undefined): “inactive”. Consider `CC(=O)N1CCCN(C(=O)c2cnc3c(c2)N(C(=O)Cc2ccc(C(C)C)cc2)CCC3)CC1`, for which the Potency result was “inactive”. As to `CCOC(=O)c1cn(C2CN(S(=O)(=O)c3cccc(F)c3)C2)nn1`, the Potency entry is “inactive”.

For the compound `CC(C)n1c(C2CCN(C(=O)Cc3cccc(F)c3)CC2)nn(C)c1=O`, the Potency entry was “inactive”. As to `O=C(NCCCc1ccccc1)C1CCc2nnc(-c3cccc(C(F)(F)F)c3)n21` (centres undefined), the Potency entry is “inactive”.

`O=C([C@@H]1C[C@H](F)CN1C(=O)Nc1ccccc1)N1CCCCC1`: the Potency result was “inactive”. Next, `O=C(Nc1cccc(Cl)c1)[C@@H]1C[C@H](c2ccc(F)cc2)N([S+](=O)([O-])C2CC2)C1`: 79.4 µM (active); `COc1ccc(CCC(=O)N2CCCC(c3nc(-c4cccnc4)no3)CCNC(=O)CC2)cc1` (centres undefined): “inactive”; `C#CCNC(=O)C1CCc2nnc(-c3ccccc3OC)n21` (centres undefined): “inactive”. Next, `COc1cccc([S+](=O)([O-])N2CCC(C(=O)N3CCC(N4CCOCC4=O)CC3)CC2)c1`: “inactive”; `Cc1cccc(C(=O)N2CCC(CC(=O)NCc3ccccc3)C2)c1` (centres undefined): “inactive”. Next, `COc1ccc(CC(=O)N2CCc3nc(C4CC4)nc(-c4ccc(O)cc4)c3CC2)cc1`: “inactive”; `Cc1nc(C)c(C(=O)N2CCC(Oc3ccccc3-c3nc(-c4ccccc4)no3)C2)s1` (centres undefined): 28.2 µM (active); `CCC(C)N1CCN(C(=O)CCc2ccc3c(c2)CN(C(=O)NC(C)C)CCO3)CC1` (centres undefined): “inactive”. `CC1CCN(C(=O)c2ccccc2OCC2CCCN(Cc3cncs3)C2)CC1` (centres undefined): the Potency entry is “inactive”.

As to `O=C(c1ccc(-n2cnnc2)cc1)N1CCC2(CCCO2)CC1`, the Potency result is “inactive”. Under `C[C@H]1[C@@H]2[C@H]3OC(=O)[C@@H](C)[C@@H]3CC[C@@]2(C)CC[C@@H]1NC(=O)Cc1ccccc1` stands 100 µM (active). Under `CCn1nccc1C(=O)N1CCC2(CC1)CC(N(Cc1ccc(F)cc1)C1CC1)CCO2` (centres undefined) stands 39.8 µM (active). Under `Cc1ccc(C(=O)N2CCC(C(=O)N3CCC(N4CCOCC4=O)CC3)CC2)cc1` stands “inactive”; under `CN1CCN([C@@H]2[C@H](O)[C@H](CO)O[C@@H]2CNS(=O)(=O)c2ccccc2)CC1`, “inactive”; under `NC(=O)c1cccnc1OC1CCNCC1`, “inactive”. In the case of `COc1ccc(S(=O)(=O)N2CCC(N(C(=O)C3CC3)C3CCOCC3)CC2)cc1`, the Potency entry was “inactive”.

Consider `CC(=O)N1CCN(c2cc(-c3noc([C@@H]4CCCN4Cc4ccccc4)n3)ccn2)CC1`, for which the Potency is 70.8 µM (active).

`COc1ccc2cc(-c3[nH]ncc3CN3CCN(c4cccc(C)n4)CC3)ccc2c1`: the Potency is 20 µM (active). Next, `COc1ccc2nc(C[C@@H]3C[C@@H](C(C)C)[C@H](CNC(=O)CC(C)(C)CC(=O)O)C=C3C)[nH]c2c1`: “inactive”; `COc1cc(=O)n2c(c1C(=O)Nc1cc(C)ccc1C)CCCC2`: “inactive”; `CCn1cc(S(=O)(=O)N2CCc3nn(CC4CC4)c(=O)n3CC2)cn1`: “inactive”. Under `COc1ccc(CC(=O)N2CCC(C(=O)N3CCC(N4Cc5ccccc5C4=O)CC3)CC2)cc1` stands “inactive”; under `O=C(C1CCOC1)N1CCC(N(Cc2ccccc2)C2CCOCC2)CC1` (centres undefined), 89.1 µM (active); under `CCNC(=O)N1CCC(n2c(C)cnc2C2CCC2)CC1`, “inactive”. Regarding `Cn1cc(CN2CCOC[C@H](Oc3ccc(S(C)(=O)=O)cc3)C2)c2ccccc21`, the Potency is 50.1 µM (active). Next, `CN(Cc1ccccc1)C(=O)C[C@@H]1O[C@H](CNS(=O)(=O)c2ccc(Cl)cc2)[C@@H](O)[C@H]1O`: “inactive”; `CN(C)C(=O)C1=NOC2CN(C(=O)c3ccn(C)n3)CC12` (centres undefined): “inactive”.

Turning to `Cc1noc(C)c1S(=O)(=O)N1CCCN(c2nc3ncccc3o2)CC1`, the Potency result was “inactive”. Under `O=C(N1CCC(Cc2nc(-c3ccccc3)n[nH]2)C1)C1(c2ccccc2)CC1` (centres undefined) stands 44.7 µM (active).
